Results on 15 molecules are retold here after PubChem BioAssay (NCI).

Among the test systems are T-47D breast; BT-549 breast; MDA-MB-435 melanoma; SW-620 colon; MCF7 breast; HCT-116 colon; HCC-2998 colon; KM12 colon.
Common to all, as to assay: NCI-60 one-dose screen, 48 h (100 = growth as untreated, 0 = no growth, -100 = all killed)
Settings in all cases: 10 µM unless noted

This is part of a sample that, as a whole, favours compounds with a hit. Of some 83,000 tested, about 20% had one in any assay.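 Assay: single dose, 48 h. Readout: percent growth (0 = no net growth; negative = cell death). Active: <10.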 Unmarked numbers belong to inactive results. Activity calls are given as the source filed them.

Regarding `O=C1N=c2cc3c(cc2=C/C1=C/c1sc(=S)n(CCc2ccc(O)cc2)c1O)OCCO3`, the growth is 81.5% with T-47D breast; 78.5% in the assay with BT-549 breast; 61.1% in the assay on MDA-MB-435 melanoma; 5.91% (active) in the assay with SW-620 colon; 28.6% with MCF7 breast; 7.52% (active) with HCT-116 colon. The growth in the assay with HCC-2998 colon is 29.4%; in the assay with KM12 colon, 52.5%.
For `CSc1n(Cc2ccc3ccccc3c2)c(C)c[n+]1Cc1ccc2ccccc2c1`, the growth in the assay with T-47D breast was 0.45% (active); in the assay on BT-549 breast, -23.4% (active); with MDA-MB-435 melanoma, -66.2% (active); in the assay with SW-620 colon, 0.772% (active); with MCF7 breast, -62.8% (active); with HCT-116 colon, -0.907% (active). In addition, the figures for the growth in the assay on HCC-2998 colon and in the assay on KM12 colon were -91.1% (active) and -82.5% (active), respectively.
With `C=CCn1c(C)nc2cc(Nc3nc(Cl)nc4ccccc34)ccc21`, the growth in the assay with T-47D breast is 81.5%; with BT-549 breast, 94.8%; with MDA-MB-435 melanoma, 93.3%; with SW-620 colon it was 102%; in the assay on MCF7 breast, 94.6%; in the assay on HCT-116 colon it was 91.5%. For the same molecule, the values for the growth with HCC-2998 colon and with KM12 colon were 101% and 95.2%, respectively.
As to `COc1cc(/C=N/n2c(CN3CCOCC3)nc3ccccc3c2=O)cc(OC)c1OC`, the growth with T-47D breast was 94.4%; in the assay with BT-549 breast, 103%; in the assay with MDA-MB-435 melanoma it was 102%; with SW-620 colon, 106%; with MCF7 breast, 99.4%; with HCT-116 colon it was 94.5%. Moreover, the growth with HCC-2998 colon is 104%; in the assay on KM12 colon, 101%.
With `Cc1ccc2nc(NC(=O)CSc3nc(Nc4ccc([N+](=O)[O-])cc4)c(C#N)c(-c4ccccc4)n3)sc2c1`, the growth in the assay on T-47D breast is -58.4% (active); in the assay on BT-549 breast, 91.1%; with MDA-MB-435 melanoma, 107%; with SW-620 colon, 105%; in the assay on MCF7 breast, 87.1%; in the assay with HCT-116 colon, 89.5%. Also, the growth was 102% with HCC-2998 colon and 101% in the assay with KM12 colon.
Regarding `CN(Cc1cnc2nc(N)nc(N)c2n1)c1ccc(C(=O)N[C@@H](CCc2nn[nH]n2)c2nn[nH]n2)cc1`, the growth is 75.9% in the assay on T-47D breast; 53.2% in the assay on BT-549 breast; 38.5% in the assay with MDA-MB-435 melanoma; 20.1% with SW-620 colon; 17% in the assay with MCF7 breast; 18.3% with HCT-116 colon. The growth was 52.6% in the assay with HCC-2998 colon and 33% in the assay on KM12 colon.
In the case of `Cc1ccc(-c2cc3c(cc2O)C2CCCCC2(N2CCOCC2)O3)cc1` (stereo not given), the growth is 85% in the assay with T-47D breast; 95.4% in the assay with BT-549 breast; 98.4% in the assay on MDA-MB-435 melanoma; 117% in the assay with SW-620 colon; 88.5% in the assay on MCF7 breast; 97.3% in the assay on HCT-116 colon. Further, the growth with HCC-2998 colon was 106%; in the assay with KM12 colon, 109%.
For `CC(CCc1ccc(Cl)c(Cl)c1)NCc1ccc(C(C)(C)C)cc1` (stereo not given), the growth in the assay with T-47D breast was 67.7%; with BT-549 breast, 68.9%; in the assay on MDA-MB-435 melanoma, 93.1%; in the assay with SW-620 colon, 80.2%; with MCF7 breast it was 80.8%; with HCT-116 colon, 79.1%. The values for the growth in the assay with HCC-2998 colon and in the assay on KM12 colon were -18.4% (active) and 89.2%, respectively.
Regarding `NC(=S)N/N=C/Cc1ccccc1`, the growth in the assay on T-47D breast is 49.3%; with BT-549 breast it was 119%; in the assay with MDA-MB-435 melanoma, 124%; with SW-620 colon it was 102%; in the assay on MCF7 breast, 21.5%; with HCT-116 colon, 6.31% (active). Also, the growth in the assay with HCC-2998 colon was 113%; in the assay with KM12 colon it was 107%.
Regarding `COC(=O)[C@]12CC[C@@H](C)[C@H](C)[C@@H]1C1=CC[C@@H]3[C@@]4(C)C(C=O)=C[C@@](C)(CO)[C@@H]4[C@H](O)C[C@@]3(C)[C@]1(C)CC2`, the growth was -19.8% (active) with T-47D breast; -15.6% (active) in the assay on BT-549 breast; -16% (active) in the assay on MDA-MB-435 melanoma; -1.77% (active) in the assay on SW-620 colon; 3.73% (active) in the assay on MCF7 breast; -81.4% (active) in the assay on HCT-116 colon. Also, the growth in the assay with HCC-2998 colon is -79.2% (active); in the assay with KM12 colon, 1.71% (active).
As for `Cn1c(I)c(C#C[Si](C)(C)C)c(=O)n(C(=O)c2ccccc2)c1=O`, the growth with T-47D breast was 17.8%; with BT-549 breast it was 42.8%; with MDA-MB-435 melanoma, 53.9%; in the assay on SW-620 colon it was -83.4% (active); in the assay with MCF7 breast, -18.9% (active); in the assay with HCT-116 colon it was -61.6% (active). Also, the values for the growth in the assay with HCC-2998 colon and in the assay on KM12 colon were 0.121% (active) and 57.3%, respectively.
As to `COc1cc(N=Nc2cc(Cc3ccc(N(C)C)cc3)c(N)cc2N(C)C)c2ncccc2c1`, the growth was -12.1% (active) in the assay on T-47D breast; 29.6% in the assay on BT-549 breast; 18.7% in the assay on MDA-MB-435 melanoma; -33.7% (active) with SW-620 colon; -1.6% (active) with MCF7 breast; -23.7% (active) in the assay on HCT-116 colon. The growth in the assay with HCC-2998 colon is 26.1%; in the assay with KM12 colon, -11.4% (active).
In the case of `Nc1n[nH]c(-c2cc(Cl)ccc2O)c1-c1ccccc1`, the growth is 85.3% in the assay on T-47D breast; 112% with BT-549 breast; 93.6% with MDA-MB-435 melanoma; 102% in the assay on SW-620 colon; 92.7% with MCF7 breast; 85.1% in the assay with HCT-116 colon. The results for the growth with HCC-2998 colon and in the assay on KM12 colon were 86.5% and 64.2%, respectively.
In the case of `N#C/C(=C\c1ccc2c(c1)OCO2)n1nnc2cc(F)c(F)cc21`, the growth in the assay with T-47D breast was 20.6%; in the assay with BT-549 breast it was 60%; in the assay with MDA-MB-435 melanoma it was 3.37% (active); in the assay with SW-620 colon, 44.3%; in the assay with MCF7 breast, 44.4%; with HCT-116 colon it was 47%. Besides, the figures for the growth in the assay on HCC-2998 colon and with KM12 colon were 105% and 47.4%, respectively.
With `COC(=O)c1c2c(c(C)[n+]([O-])c1C)C(=O)C(NCc1ccc(F)c(Cl)c1)=CC2=O`, the growth with T-47D breast is -5.44% (active); in the assay with BT-549 breast, 43.7%; with MDA-MB-435 melanoma it was -82.4% (active); with SW-620 colon, 5.47% (active); in the assay with MCF7 breast it was -32.8% (active); in the assay on HCT-116 colon it was 0.429% (active). The growth in the assay with HCC-2998 colon is 13.3%; in the assay on KM12 colon, 11.5%.
